In all, about 360,000 compounds went through this assay and about 11,000 (3.1%) were called active. The sample as a whole holds a higher share of actives than the screen did. Unmarked numbers belong to inactive results. Rule as the data show it: active = activity change below about -30%; inactive = the rest.

This note sets out measurements from PubChem BioAssay AID504652 (National Center for Advancing Translational Sciences (NCATS), 2011).
% is scaled to controls: 0 for no effect and ±100 for the full control effect.

The target in this test is D(1A) dopamine receptor (Homo sapiens) (UniProt P21728). Nature of the test: Antagonist of Human D 1 Dopamine Receptor: qHTS. Conditions: HEK293 TREx D1 cells, calcium flux, dopamine EC80; at 10 µM; hits give low values. The source says: Dopamine receptors (DARs) are involved in the etiology and/or therapy of a number of neuropsychiatric and endocrine disorders. For instance, all receptor-based antiparkinsonian drugs work via stimulating the […] DAR subtype whereas all FDA-approved antipsychotic agents are antagonists of this receptor. […] There are three different types of allosteric modulators that we are seeking, two of which will stimulate or augment receptor signaling, allosteric agonists and potentiators, while the third, allosteric antagonists, will attenuate receptor signaling. The present primary screening assay measures compound antagonism after an EC80 addition of dopamine by tracking calcium flux in a […], inducible Hek293 Trex D1 cell line. NIH Chemical Genomics Center [NCGC] NIH Molecular Libraries Probe Centers Network [MLPCN] MLPCN Grant: NS064831-01 Assay Submitter (PI): David Sibley
Sequence of D(1A) dopamine receptor (Homo sapiens) (P21728 whole entry, looked up): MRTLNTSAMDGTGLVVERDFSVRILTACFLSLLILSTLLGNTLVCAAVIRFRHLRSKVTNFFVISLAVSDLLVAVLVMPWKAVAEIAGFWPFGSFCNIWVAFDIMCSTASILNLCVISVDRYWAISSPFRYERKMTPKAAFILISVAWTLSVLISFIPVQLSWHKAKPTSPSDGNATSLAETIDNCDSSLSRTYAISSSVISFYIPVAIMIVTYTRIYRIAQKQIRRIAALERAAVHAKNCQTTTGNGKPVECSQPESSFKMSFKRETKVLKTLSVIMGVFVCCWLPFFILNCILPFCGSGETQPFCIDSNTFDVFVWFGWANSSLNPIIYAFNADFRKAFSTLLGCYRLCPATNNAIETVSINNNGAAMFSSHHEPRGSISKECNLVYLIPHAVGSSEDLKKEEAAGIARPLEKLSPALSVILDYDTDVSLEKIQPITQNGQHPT
Freshly passaged cells are plated in 1536 well black, clear bottom plates at a density of 4000 cells/well in 3 ul of complete media containing 1x tetracycline inducer. After an overnight incubation at 30 C in 5% CO2, cells are loaded with 2 ul of the no wash Calcium Assay Kit (ABD Bioquest) and incubated at room temperature for 30 to 90 minutes. Agonist read: A 10 cycle (1 second/cycle) baseline measurement is taken and then the FDSS online 1536 pintool delivers 23 nl of compound library (as well as dopamine controls) to the plate. The plate is measured for kinetically at 1 cycle/sec for 180 seconds. Following the 180 second read, 1 ul of an EC80 (negative modulation assay) is delivered by an onboard pipette head. Measurements are taken kinetically for an additional 180 seconds.
On the technique in general: In qHTS, concentration-response curves come from the screen itself.
`COC(=O)c1cnc(N2CCN(c3ccccc3OC)CC2)c2ccccc12`: the activity change, negative = inhibition was -2.99%.
The value for `Cc1ccccc1OCC(=O)NNC(=O)c1ccc(-n2cncn2)c([N+](=O)[O-])c1` was -67.1% (active).
Then `CNS(=O)(=O)c1cccc(C(=O)NCC2CCCCC2)c1`, with 15.5%; and `Cc1c(C(=O)N2CCCC2)oc2c1-c1nn(CC(=O)NCc3ccc(OC(C)C)cc3)cc1CC2`, with -7.55%.
Then `Cn1cc(C(=O)c2ccc(Cl)cc2Cl)cc1C(=O)NN`, with -37.3% (active).
Consider `Cc1c(NC(=O)CCCOc2ccccc2)cccc1[N+](=O)[O-]`, for which the activity change, negative = inhibition was 0.202%.
For `CC(C)Oc1ccc(CNC(=O)C2CCN(c3nc4ccccc4n(C)c3=O)CC2)cc1`, the activity change, negative = inhibition was 18.8%.
Then `COc1ccc(-n2ccn(CC(=O)Nc3ccc(C)c(C)c3)c(=O)c2=O)cc1OC`, with -0.573%.
Consider `Nc1nc(CC(=O)CSc2ccc(Cl)cc2)nc(Nc2ccc(F)cc2)n1`, for which the activity change, negative = inhibition was -8.8%.
The value for `COc1cc(NC(=O)c2cc3ccc4cccnc4c3[nH]2)cc(OC)c1OC` was -1.04%; that for `Cc1nc(N)[nH]c(=O)c1Oc1cccc(C(F)(F)F)c1` was 7.25%.
The value for `COC(=O)c1ccccc1NC(=O)c1ccc(C#N)cc1` was 6.29%; that for `CCOC(=O)c1cc(NC(=O)c2ccc(Cl)cc2)c(=O)oc1-c1ccccc1` was -34.6% (active).
Then `Cc1cc(-c2ccc(S(=O)(=O)N3CCN(c4cccc(C(F)(F)F)c4)CC3)s2)on1`, with -24.5%; and `Cc1cccc(N2CCN(c3ccc(C(N)=O)cc3[N+](=O)[O-])CC2)c1C`, with 9.32%; and `O=S(=O)(c1ccc(SCc2ccccc2)nc1)N1CCCCCC1`, with 0.949%.
Take `Cc1ccc(-c2nc(C#N)c(NCCCn3ccnc3)o2)cc1`: the activity change, negative = inhibition was 5.54%.
In the case of `Cn1nnnc1SCC(=O)Nc1ccccc1C(=O)NC1CC1`, the activity change, negative = inhibition was -31.5% (active).
Then `CC(C)(C)NC(=O)/C(=C/c1cccnc1)NC(=O)c1ccco1`, with -13.6%; and `COc1ccccc1CNc1ccc(-c2nc(-c3ccccc3C)no2)cc1[N+](=O)[O-]`, with -10.5%; and `CC(CCCc1ccccc1)NC(=O)c1nn(-c2ccc(Cl)cc2)nc1CO` (stereo not given), with 3.03%.
For `NS(=O)(=O)c1ccc(NC(=O)COC(=O)c2c3c(nc4ccccc24)/C(=C\c2ccc4c(c2)OCO4)CCC3)cc1`, the activity change, negative = inhibition was -45.1% (active).
The value for `CCOC(=O)c1c(NC(=O)COc2cc(C)ccc2C(C)C)sc(C)c1C` was 8.46%; that for `O=S(=O)(NCC1CC1)c1ccc(F)c(Cl)c1` was -3.94%; that for `Cn1c(CNc2nc(-c3ccccc3)cs2)nnc1SCC(=O)c1ccccc1` was -24.4%.
The value for `CCOC(=O)c1cccc(NC(=O)C(Cc2ccccc2)NS(=O)(=O)c2cccc3nsnc23)c1` (stereo not given) was -3.2%; that for `CN1CCN(C2=NCCO2)CC1` was -33% (active); that for `CCc1ccccc1NC(=O)c1cnn(-c2ccc(F)cc2)c1C1CCNCC1` was -15.1%.
Then `COc1cc2[nH]c(=O)n(Cc3ccc(C(=O)NC4CCN(Cc5ccccc5)CC4)cc3)c(=O)c2cc1OC`, with 8.55%.
Take `COc1ccc(OC)c(NC(=O)CSC2=Nc3ccccc3C3=NC(CC(=O)NCc4ccc(F)cc4)C(=O)N23)c1` (stereo not given): the activity change, negative = inhibition is 2.28%.
Then `Oc1c(C(c2ccccn2)N2CCOCC2)ccc2cccnc12` (stereo not given), with -33.9% (active).
Then `Cc1nnc(N2CCC(C(=O)Nc3ccc(F)cc3)CC2)c2nn(-c3ccc(Cl)cc3)c(C)c12`, with -3.69%; and `CCOC(=O)c1ccccc1NC(=O)c1nn(-c2ccc(OC)c(Cl)c2)c(=O)c2c1c1ccccc1n2C`, with 5.56%; and `Cc1nc2c(c(C)nn2-c2ccccc2)c(C)c1CCC(=O)NCCc1ccc(Cl)cc1`, with -0.289%.
Then `CCC(=O)OCc1c(C(F)(F)F)nn(C)c1Oc1cccc(C(F)(F)F)c1`, with -39.6% (active); and `CCN(CCn1cccn1)Cc1cn[nH]c1-c1ccc(OC)cc1F`, with 0.481%.
In the case of `CC1CCN(c2ccc([N+](=O)[O-])cc2C(N)=O)CC1`, the activity change, negative = inhibition is -6.77%.
On to `Cc1ccc(C)c(S(=O)(=O)n2nc(C)c(S(=O)(=O)N3CCC(C)CC3)c2C)c1`, for which the activity change, negative = inhibition is 6.24%.
Turning to `Cc1ccc(CCNC(=O)c2ccc(CS(=O)(=O)Cc3cccc(C)c3)o2)cc1`, the activity change, negative = inhibition is -10.5%.
The value for `O=C(Nc1cc(-c2nc3ccccc3o2)ccc1Cl)c1cc([N+](=O)[O-])ccc1N1CCOCC1` was -2.21%; that for `COc1ccc(C)cc1NC(=O)COCc1cc(-c2cccs2)on1` was 15%.
As to `CCCCN1C(=O)c2[nH]nc(-c3ccccc3O)c2C1c1cccc(OCc2ccccc2)c1` (stereo not given), the activity change, negative = inhibition was 6.88%.
Then `CC(NC(=S)Nc1ccc(OC(F)F)cc1)c1ccc(F)cc1` (stereo not given), with -35.4% (active); and `O=C(CN1c2ccccc2S(=O)(=O)c2ccccc21)Nc1cccc(C(F)(F)F)c1`, with -3.23%; and `O=C(Cn1c(-c2cccs2)cc2ccccc21)NCCc1ccc(Cl)cc1`, with -2.26%.
